Source: PubChem BioAssay
Only some compounds are listed: those with a hit (about 0.82% of all), similar ones and a draw of the others.
Keap1 Nrf2 FP: Keap1-Nrf2 protein-protein interaction inhibitors, primary screen, biochemical, fluorescence polarization, single point. Kelch-like ECH-associated protein 1 (Homo sapiens), Q14145. inhibition, % at 9.4 µM. AID 504523, 2011. 340,000 tested, 0.15% active. Keap1 Kelch-Nrf2 peptide fluorescence polarization, 1536-well; in the data active = inhibition above about 12%; inconclusive = no clear call, values can overlap the other calls; inactive = below about 7.3%;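 also: human Keap1 Kelch domain with fluorescein labeled Nrf2 9mer peptide probe; 0% = neutral control wells and 100% = peptide positive control; higher means more block of Keap1 binding to Nrf2 peptide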
Target sequence (Q14145 whole entry, looked up, the tested form may be a part): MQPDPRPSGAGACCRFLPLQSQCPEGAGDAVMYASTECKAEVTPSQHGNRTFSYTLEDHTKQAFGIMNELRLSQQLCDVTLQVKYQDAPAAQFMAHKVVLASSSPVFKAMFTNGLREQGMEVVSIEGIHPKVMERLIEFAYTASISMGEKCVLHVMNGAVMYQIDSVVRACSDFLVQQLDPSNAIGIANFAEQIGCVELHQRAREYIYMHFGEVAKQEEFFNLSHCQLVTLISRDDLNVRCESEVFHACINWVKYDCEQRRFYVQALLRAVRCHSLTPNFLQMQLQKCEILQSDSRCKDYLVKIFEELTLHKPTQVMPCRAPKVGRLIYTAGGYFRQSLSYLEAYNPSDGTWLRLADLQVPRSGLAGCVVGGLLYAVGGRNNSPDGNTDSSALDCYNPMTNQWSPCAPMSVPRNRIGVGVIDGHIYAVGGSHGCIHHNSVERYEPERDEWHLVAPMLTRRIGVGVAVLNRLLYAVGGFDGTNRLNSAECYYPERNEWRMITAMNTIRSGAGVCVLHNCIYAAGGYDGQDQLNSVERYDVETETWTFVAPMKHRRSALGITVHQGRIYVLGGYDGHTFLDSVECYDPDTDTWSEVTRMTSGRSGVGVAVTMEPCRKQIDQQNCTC
Cardiac RTF inh: cardiac RTF calcium sensitivity inhibitors, primary screen, biochemical, IANBD-TnC fluorescence, EC70 calcium; inhibition, % at 7.15 µM; AID 493244, 2011; IANBD-labeled cardiac RTF, Ca2+ fluorescence; 340,000 tested, 0.12% active;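 active = inhibition above the mean inhibition of all tested compounds plus 3 SD, cut at about 17% in these data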;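 also: assay run at fixed EC70 calcium of 1.6 mM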
cardiac RTF act: cardiac RTF calcium sensitivity activators, primary screen, biochemical, IANBD-TnC fluorescence, EC20 calcium; Troponin I, cardiac muscle (Homo sapiens) + Troponin T, cardiac muscle (Homo sapiens) + …; IANBD-labeled TnC RTF fluorescence at EC20 calcium; 0% EC20 calcium, 100% full calcium; activation, % at 7.2 µM; 340,000 tested, 0.24% active; AID 493008, 2010;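 active = activation above the mean over all tested compounds plus 3 SD, cut at about 30% in these data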;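 also: rise in fluorescence read as greater calcium sensitivity of cardiac thin filaments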
E coli Lon inh: inhibitors of E. coli Lon protease, primary screen, biochemical, fluorescence polarization | inhibition, % at 7.94 µM | P0A9M0 | 360,000 tested, 0.42% active | purified E. coli Lon protease; in the data active = inhibition above about 13%, passing the limit was not always enough;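 also: 0% = enzyme with probe and DMSO and 100% = no enzyme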
LANA DNA inh: inhibitors of KSHV C-LANA binding to DNA, primary screen, biochemical, fluorescence polarization, FAM-LBS DNA, MBP-C-LANA, single point. inhibition, % at 9 µM. 340,000 tested, 0.078% active;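 active = highest replicate inhibition at or above 60% at 9 µM, even if other replicates fall short; inactive = all replicates below 60% inhibition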;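 also: 0% = neutral control wells and 100% = 4 µM acridine orange control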
eLon confirm: E. coli Lon protease inhibitor retest, confirmation, biochemical, fluorescence polarization | 1,400 tested, 31% active | purified E. coli Lon | shares compounds with E coli Lon inh | inhibition, % at 7.94 µM; in the data active = inhibition above about 16%;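 also: 0% = enzyme with probe and DMSO and 100% = no enzyme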
* marks the source's active call; other numbers are inactive results; ? = inconclusive; . = no result given; + = active, no number.

SMILES	Keap1 Nrf2 FP	Cardiac RTF inh	cardiac RTF act	E coli Lon inh	LANA DNA inh	eLon confirm
F[B-](F)(F)c1cc2cc(Br)ccc2s1	-6.6	-4.9	7.6	27.0*	-1.0	40.2*
CN(CCOc1ccc(Cl)cc1)C(=O)Cc1ccc(S(=O)(=O)N2CCOCC2)s1	-8.2	-0.2	-1.0	-3.9	1.0	.
Cc1cc2oc(=O)cc(CN3CCN(C/C=C/c4ccccc4)CC3)c2cc1O	-9.8	-5.4	4.9	22.5*	-1.6	-37.3
COc1cccc(OC)c1C(=O)Nc1sc2c(c1C(N)=O)CCN(Cc1ccccc1)C2	-2.3	-9.4	2.1	-19.9	0.0	.
O=C(CCN1C(=O)S/C(=C\c2ccccc2)C1=O)Nc1ccc(O)cc1C(=O)O	0.5	0.9	1.4	18.6*	-0.2	4.7
O=C(NC(=S)N1CCOCC1)c1cn(-c2ccccc2)nc1-c1ccc(F)cc1	-7.6	-2.7	-0.5	4.2	0.6	.
CCOC(=O)C1=CN(Cc2ccco2)S(=O)(=O)NC1c1ccc(Br)cc1F (stereo unspecified)	-4.7	-2.7	-1.4	-4.1	1.7	.
Cc1ccc2c3c(cccc13)-c1ccccc1C2=O	-6.3	-25.8	7.3	39.5*	3.1	20.4*
O=C(NCCS(=O)(=O)N1CCN(c2ccccc2F)CC1)C1CC(=O)N(c2ccc(F)cc2)C1 (stereo unspecified)	1.2	-7.4	-3.7	74.9*	-0.7	-8.5
O=C(Oc1cc2oc(=O)c3c(c2cc1Cl)CCCC3)c1cccs1	-1.1	-0.1	16.9	-10.4	0.9	.
COc1ccc(Cl)cc1S(=O)(=O)N1CCC(C(=O)NCC2CCCO2)CC1 (stereo unspecified)	-1.8	6.1	-4.2	-13.4	1.9	.
CC(Nc1cccc2ccccc12)C(=O)N/N=C/c1ccccn1 (stereo unspecified)	4.7	-20.0	10.3	24.0*	25.4	7.3
Cc1ccc2oc(C(=O)NCc3ncc(C)[nH]3)c(C)c2c1	-1.6	0.8	-6.0	-1.4	-2.0	.
CNc1ccc2ncc(-c3ccccc3C(C)=O)n2n1	.	.	.	7.7	.	.
CCCCCCc1cc2cc(S(=O)(=O)c3ccc(F)c(Cl)c3)c(=O)oc2cc1O	-0.7	-10.0	-14.6	83.5*	3.5	-51.4
COc1ccccc1N1CCN(S(=O)(=O)CCNC(=O)C2CC(=O)N(c3ccccc3)C2)CC1 (stereo unspecified)	-2.5	-2.2	0.1	3.2	-1.4	.
c1cc2c3c(cccc3c1)C(N1CCCCC1)=N2	3.3	-8.0	-3.8	26.5*	3.0	51.7*
O=C(NCCCn1ccnc1)c1ccc(Cl)c(Cl)c1	-1.7	-0.7	-2.0	3.5	4.4	.
COc1ccc(S(=O)(=O)NCc2ccc3c(c2)cc(C)n3C)cc1	0.0	-5.8	5.6	14.7*	0.9	9.9
Cn1c(=O)c2[nH]c(-c3ccccc3)c(O)c2n(C)c1=O	11.0	-28.9	9.4	+	16.6	+
COc1cccc(C(=O)CN2C(=O)C(C)(C)Oc3ccc(C(=O)N4CCOCC4)cc32)c1	-0.9	-6.4	-3.9	128.2*	1.9	-5.3
COc1ccc(N(C)C(=O)c2cc3c(s2)-c2ccc(Cl)cc2S(=O)(=O)C3)c(OC)c1	0.4	-2.9	-0.4	20.1*	-0.2	-5.8
Nc1ncnc2c1ncn2[C@@H]1O[C@H](CNC(=O)[C@@H](N)Cc2ccccc2)[C@@H](O)[C@H]1O	-1.3	-5.6	-0.5	-10.9	5.4	.
O=C(N=C1SC2CS(=O)(=O)CC2N1c1ccccc1)c1cccc([N+](=O)[O-])c1 (stereo unspecified)	-1.2	2.0	-3.5	8.1	-1.3	.
COc1ccc(CCC(=O)NNC(=O)c2ccccn2)cc1OC	5.3	-15.5	0.3	-6.0	5.6	.
SMILES	Keap1 Nrf2 FP	Cardiac RTF inh	cardiac RTF act	E coli Lon inh	LANA DNA inh	eLon confirm
COc1ccccc1C(=O)Oc1ccc2c(c1)O/C(=C\c1ccncc1)C2=O	2.1	-55.4	35.0*	27.7*	6.2	49.3*
COc1ccc(NC(=O)C2Cc3c(-c4ccc(Cl)cc4)ccnc3O2)cn1 (stereo unspecified)	.	.	.	-1.7	.	.
Cc1cccc(N2C(=O)C(O)=C(C(=O)c3cccs3)C2c2ccc(F)cc2)n1 (stereo unspecified)	-3.6	-2.2	-5.7	-2.8	0.0	.
COc1cc(C(=O)N/N=C/c2sc(N3CCOCC3)nc2-c2ccccc2)cc(OC)c1OC	-1.2	-12.9	4.8	17.0*	3.3	6.6
CCCCNC(=O)C1(C)CCN1C(=O)c1cc(-c2ccccc2)cs1 (stereo unspecified)	.	.	.	-4.5	.	.
CN1CCN(C(=O)c2ccc3c(c2)N(Cc2ccc(Cl)cc2)C(=O)c2ccccc2S3=O)CC1 (stereo unspecified)	-2.7	-3.7	6.5	-1.1	-3.1	.
O=C(COC(=O)C1=Cc2ccccc2OC1)NCc1ccc(F)cc1	-4.4	-7.8	3.2	31.4*	8.6	9.2
Cc1ccc(-n2c(C)cc(C(=O)CN3CCOCC3)c2C)cc1	-2.3	10.2	4.5	18.9*	1.9	1.6
CCOc1ccccc1N(CC)C(=O)c1ccc2c(=O)n3c(nc2c1)CCCCC3	1.5	4.6	-4.5	20.9*	3.6	-3.2
CCC(=O)N(Cc1ccc(C)cc1)Cc1cc2cc3c(cc2[nH]c1=O)OCO3	-5.1	0.6	-5.8	21.4*	-1.1	3.7
CCC(CO)Oc1cc(NCc2cccnc2)c2ncn(C(C)C)c2c1 (stereo unspecified)	-5.2	-17.5	-0.9	27.4*	2.6	13.7
CS(=O)(=O)c1ccc(NC(=O)c2cccc(S(=O)(=O)N3CCN(Cc4ccccc4)CC3)c2)cc1	-0.9	-3.4	-1.8	-10.2	0.7	.
Oc1cc(CNC2CCCCC2)c(O)cc1CNC1CCCCC1	-0.3	-4.3	2.5	45.2*	5.6	17.4*
COc1c(C)cccc1C(=O)NCc1ccc2c(c1)OCO2	-3.4	-11.8	2.0	-2.1	0.8	.
N#C/C(=C\c1ccc(O)cc1)C(=O)N1CCCC1	-3.6	-3.0	0.1	3.8	-0.9	.
Cc1ccc(NC(=O)CSc2nnc(-c3ccncc3)n2C)cc1C	3.0	-4.4	-0.8	32.8*	1.0	-5.6
O=C(COC(=O)CNC(=O)c1ccc(Cl)cc1Cl)NC(=O)NC1CCCCC1	3.2	-3.4	0.5	-5.3	1.0	.
Cn1c(=O)c2c(nc(C(O)c3ccccc3)n2C)n(C)c1=O (stereo unspecified)	-1.6	-11.1	3.4	-8.7	-1.4	.
CCN(CC)S(=O)(=O)c1ccc(C)c(NC(=O)COC(=O)CCC(=O)c2cccs2)c1	0.6	-5.7	1.5	-3.7	-0.4	.
O=C(Nc1cccc(Cl)c1Cl)c1csc([C@@H]2O[C@H](CO)[C@H](O)[C@H](O)[C@H]2O)n1	.	.	.	14.8*	.	1.9
C=CCOC(=O)C(C#N)c1nc2ccccc2nc1N1CCN(c2ccccc2OC)CC1 (stereo unspecified)	1.7	-5.1	-1.9	-10.2	1.5	.
CC1(OC(=O)c2cccs2)C(=O)C=C2C=C(C3CC3)OC=C2C1=O (stereo unspecified)	1.3	-7.5	-1.2	13.6	1.7	.
